KB-V1 MDR tox: kills drug-selected multidrug resistant KB-V1 cells | KB-V1 MDR cells viability, CellTiter-Glo, 72 h | Potency, µM (doses to about 46.1 µM), most hits filed as cytotoxic | 400,000 tested, 3.4% active | AID 1347076; also: nearly all actives have a fitted effect of over 60% in size
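Readout: CellTiter-Glo luminescence, 10 min after addition. Cells: KB-V1 MDR subline, 72 h at 37 degrees C with compound. Analysis: corrected, normalized data fitted to concentration-effect curves.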
HT1080NT lethal: kills 2HG-producing HT-1080-NT fibrosarcoma cells. AID 686970. Potency, µM (top dose mostly 46.1 µM), for inactives: at the highest dose activity, negative = less viability, usual class: cytotoxic. 360,000 tested, 1.6% active. HT-1080-NT fibrosarcoma viability, CellTiter-Glo ATP luminescence, 48 h;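 also: NT is the 2HG producing partner of a matched IDH1 knockdown line; 0% = DMSO-treated cells and -100% = media-only wells without cells; nearly all actives have a fitted effect of over 55% in size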
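750 cells/well, RPMI + 5% FBS; 2 h settle, compound pin-transfer, 48 h at 37 degrees C. CellTiter-Glo 10 min RT, luminescence. Normalized to DMSO and media-only wells.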
HT1080 IDH1KD tx: kills HT-1080 cells with IDH1 knockdown. AID 686971. 360,000 tested, 2% active. Potency, µM (series often up to 46.1 µM), without a hit: at the highest dose activity, negative = toxicity, usual class: cytotoxic. HT-1080 IDH1 knockdown viability, ATP luminescence, 48 h;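 also: 0% = DMSO wells and -100% = cell-free medium wells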
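Viability of IDH1-knockdown HT-1080 fibrosarcoma cells was assessed by CellTiter-Glo after 48 h at 37 °C with titrated compound; concentration-effect curves were classified by fit quality and response size.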
KB-3-1 cytotox: kills parental KB-3-1 adenocarcinoma cells | KB-3-1 viability, CellTiter-Glo ATP luminescence, 72 h | Potency, µM (highest dose often 46.1 µM), hits mostly cytotoxic | 400,000 tested, 1.4% active; also: nearly all actives have a fitted effect of over 60% in size
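Screening of KB-3-1 cells (DMEM, 10% FBS, phenol-red free) ran from lowest to highest compound concentration; after 72 h at 37 °C viability was read luminescently and curves fitted.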
DT40 TDP1 CPT: growth inhibition of DT40 Tdp1-/-;hTDP1 cells with camptothecin (screen for TDP1 inhibitors); chicken DT40 Tdp1-/-;hTDP1 cells + 20 nM CPT, ATP luminescence, 48 h; Potency, µM (titrated, usually from 46.2 µM), without a hit: at the top dose activity change, negative = growth inhibition, actives largely listed as inhibitors; 420,000 tested, 12% active; also: nearly all actives have a fitted effect of over 55% in size
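Chicken DT40 Tdp1-/- cells stably complemented with human TDP1 were seeded at 400 cells/well in medium containing 20 nM camptothecin, exposed to pin-transferred compounds, and grown at 37 °C for at least 48 hr. Viability was read as ATP luminescence.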
TDP1 cell noCPT: qHTS for Inhibitors of human tyrosyl-DNA phosphodiesterase 1 (TDP1): qHTS in cells in absence of CPT; DT40 Tdp1-/- hTDP1 cells, no CPT, ATP luminescence, 48 h; Potency, µM (highest dose often 46.2 µM), without a hit: top-dose activity change, negative = growth inhibition, most hits filed as inhibitors; 420,000 tested, 15% active; also: nearly all actives have a fitted effect of over 55% in size
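Growth kinetics read by CellTiter-Glo luminescence after ≥48 hr at 37 °C. Cells: DT40 Tdp1-/- stably carrying human TDP1, 400 per well, compound exposure in the absence of CPT (DMSO vehicle).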
* hit, by the source's call; i = inactive; ? = inconclusive; nt = not tested or not shown; ! = not active in a repeat; [ ] = remark or other dose. Rows were chosen to be rich in hits. Some 19% of all compounds tested hit in one or more screens of this group. Calls follow the shape of the dose curve; as a rule, active = well fitted curve in the direction sought with a large enough effect; inconclusive = small, poorly fitted or top-dose-only effect, or another doubt; inactive = no such curve, though single readings can be large; an effect the other way counts as inactive or inconclusive. Unless noted, % is scaled to controls: 0 for no effect and ±100 for the full control effect; potency is read from the fitted curve at half-maximal effect.

SMILES	KB-V1 MDR tox	HT1080NT lethal	HT1080 IDH1KD tx	KB-3-1 cytotox	DT40 TDP1 CPT	TDP1 cell noCPT
Cc1nc(NC(=O)CCl)sc1C(=O)N(C)C	i	?	-24.2%	i	13µM*	14.6µM*
Cc1cnc(CNc2ccnc(-c3ccccc3C)n2)cn1	nt	nt	nt	nt	10.1%	-5.6%
COc1ccc(Cl)cc1NC(=O)Cn1cnc2sc(C)c(S(=O)(=O)N3CCN(c4ccccc4OC)CC3)c2c1=O	i	nt	nt	i	7.31µM*	7.31µM*
CCN(c1ccccc1)S(=O)(=O)c1cc(C(=O)NCC(c2ccc(OC)cc2)N(C)C)ccc1C (configuration not stated)	?	?	-20.6%	?	?	16.4µM*
CCOc1ccc(NC(=O)C2CCCN(S(C)(=O)=O)C2)cc1 (configuration not stated)	?	15.4%	29.7%	i	9.5%	7.4%
COc1ccc(CNc2ncnc3ccc(-c4cccc(C#N)c4)cc23)c(OC)c1	nt	nt	nt	nt	?	25.9µM*
COc1ccc(CCNC(=O)Cc2ccc([N+](=O)[O-])cc2)cc1OC	i	4.6%	14.8%	i	5.0%	2.1%
O=C(Nc1ccc(N2CCN(C(=O)c3ccco3)CC2)cc1)c1cc(Br)ccc1Cl	2.06µM*	?	?	?	?	?
C=CC(=O)Nc1cccc(Oc2cc(Cl)nc3[nH]ccc23)c1	18.4µM*	?	?	?	16.4µM*	?
CCC(C)(C)NC(=O)C1CCC(CNS(=O)(=O)c2ccc3c(c2)CC(C)N3C(C)=O)CC1 (configuration not stated)	nt	nt	nt	nt	16.4µM*	11.6µM*
Cc1ccc(S(=O)(=O)N2CCCC2c2nc3ccccc3s2)cc1 (configuration not stated)	20.6µM*	10.8%	-5.3%	i	?	?
O=C(Cn1cc(S(=O)(=O)Cc2ccccc2F)c2ccccc21)NCc1ccccc1Cl	i	nt	nt	i	?	?
CN(N=O)c1ccc(/C=C/c2ccccc2)cc1	i	nt	nt	i	?	-16.9%
COc1cccc(NC(=O)Nc2ccc3c(c2)OCO3)c1	i	0.1%	-0.4%	i	2.3%	6.8%
CCCCCC(=O)N1C[C@@H](O)[C@H](n2cc(COC(=O)c3ccccc3)nn2)C[C@@H]1c1ccc(Cl)cc1	i	-2.7%	-4.5%	i	-17.5%	-21.8%
Cc1[nH][nH]c(=O)c1C=NCc1cccc(C(F)(F)F)c1	i	0.4%	-1.0%	i	-5.0%	-7.9%
Cc1ccc([N+](=O)[O-])cc1S(=O)(=O)N1CCn2cccc2C1c1ccc(F)c(F)c1 (configuration not stated)	i	nt	nt	i	?	?
CCOc1ccc2nc(Cl)c(C3CC(c4ccc(OC)cc4)=NN3S(C)(=O)=O)cc2c1 (configuration not stated)	?	nt	nt	i	8.2µM*	16.4µM*
CN1CCN(C(=O)C(=O)c2cn(CC(=O)N3CCCCCC3)c3ccccc23)CC1	i	-0.1%	0.8%	i	-2.1%	-14.3%
O=C(CSc1nnc(CNC(=O)c2c(F)cccc2Cl)o1)Nc1cccc(F)c1	?	nt	nt	i	?	?
CCCCCn1c(NC(=O)c2ccco2)c(S(=O)(=O)c2ccc(C)cc2)c2nc3ccccc3nc21	18.4µM*	?	?	i	20.6µM*	18.4µM*
O=C(NCc1ccccc1)c1cc(C2CCCN(S(=O)(=O)c3ccccc3)C2)on1 (configuration not stated)	i	0.1%	1.3%	i	?	?
CCOC(=O)C1CCCN(C(=O)c2sc(-c3ccccc3)nc2C)CC1 (configuration not stated)	i	?	-0.7%	i	?	14.6µM*
O=S(=O)(CC(CN1CCOCC1)N1CCOCC1)c1ccccc1 (configuration not stated)	i	18.0%	10.1%	i	2.0%	1.6%
O=C1CC(c2ccc3c(c2)OCCO3)Oc2ccc([N+](=O)[O-])cc21 (configuration not stated)	?	?	0.0%	?	?	16.4µM*
SMILES	KB-V1 MDR tox	HT1080NT lethal	HT1080 IDH1KD tx	KB-3-1 cytotox	DT40 TDP1 CPT	TDP1 cell noCPT
CCOc1ccc(NC(=O)CN2C(=O)CC(C)Sc3ccccc32)cc1 (configuration not stated)	i	nt	nt	i	nt	nt
O=C1C=C(Nc2ccc(O)cc2)C(=O)c2ccccc21	?	25.9µM*	20.6µM*	?	14.6µM*	13µM*
Nc1ccc(C(=O)N/N=C2\CCCc3c2[nH]c2ccccc32)cc1	i	15.1%	1.8%	?	-22.4%	?
Cc1onc(-c2ccccc2Cl)c1C(=O)NC(=S)Nc1ccccc1C(N)=O	?	3.9%	12.7%	i	25.9µM*	?
CN(C(=O)COc1ncnc2sccc12)c1ccccc1	i	0.3%	6.4%	i	-8.9%	1.6%
C=CC[C@]12C[C@@H](OC)C(=O)C=C1O[C@@H](c1ccc(OC)c(OC)c1)[C@H]2C	i	7.2%	-0.7%	i	18.4µM*	?
Cc1cc(C)c(S(=O)(=O)c2cccc(Br)c2C)c(=O)[nH]1	?	-12.6%	0.9%	i	?	-13.4%
Brc1ccc(CNCc2cccs2)cc1	i	-1.7%	14.2%	i	-6.0%	-21.8%
O=C(N/N=C/c1cccs1)c1cc(-c2ccncc2)nc2ccccc12	1.84µM*	-57.8%	-54.3%	?	0.581µM*	0.581µM*
Cc1ccc(-c2c[n+]3c(n2-c2ccccc2)SCC3)cc1	i	-28.0%	?	3.26µM*	3.26µM*	2.31µM*
COc1cc(OC)c(C(=O)/C=C/c2ccc(OCc3ccccc3)c(OC)c2)c(OC)c1	?	?	?	?	23.1µM*	23.1µM*
COc1cccc(NC(=O)C2CCN(S(=O)(=O)c3ccc4c(c3)CC(C)N4C(C)=O)CC2)c1 (configuration not stated)	i	1.4%	-3.9%	i	14.6µM*	?
COc1ccc(-c2noc(CCC(=O)NCCc3ccccc3)n2)cc1OC	i	-0.5%	3.6%	i	-21.3%	-9.7%
CCOC(=O)c1cc(S(=O)(=O)NCc2ccc(OC)cc2)[nH]n1	i	nt	nt	i	-13.5%	-23.0%
Cc1cccc(N2CCN(C(=O)/C=C/c3cccs3)CC2C)c1 (configuration not stated)	?	-8.6%	-6.9%	i	?	14.6µM*

Screening results: PubChem BioAssay, National Center for Advancing Translational Sciences (NCATS)
